This is a sample that favours compounds with a hit; in the whole collection about 12% have one here.
SARS PLpro yeast: blocks SARS-CoV papain-like protease in a yeast assay. S. cerevisiae expressing SARS-CoV PLpro, growth rescue. actives 0.19% (n = 330,000). Potency, µM (highest dose often 32.9 µM), most hits filed as activators; calls by dose curve; further: nearly all actives have a fitted effect of over 55% in size
Pf growth 48h: inhibits P. falciparum growth in the first generation, 48 h | AID 504832 | P. falciparum luciferase growth in erythrocytes, 48 h | actives 5.9% (n = 310,000) | Potency, µM (titrated, usually from 28.7 µM), hits mostly inhibitors
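Here the parasites carry a stable luciferase gene and grow inside erythrocytes in Albumax-based RPMI medium with compound for one erythrocytic cycle. Activity is scored as loss of luminescent signal.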
Pf growth 96h: P. falciparum growth inhibition at 96 hour, primary screen for plastid delayed-death inhibitors; P. falciparum luciferase reporter growth, 96 h; Potency, µM (titrated, usually from 28.7 µM), usual class: inhibitors; actives 6.9% (n = 320,000)
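Compounds incubated with erythrocytes infected by luciferase-expressing P. falciparum (2% hematocrit, 0.05% parasitemia final) for 96 hours, 37 C in 5% CO2. Growth inhibition scored as decreased luciferase luminescence.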
AmpC inh no detg: AmpC beta-lactamase inhibition without detergent | Potency, µM (top dose mostly 57.1 µM), usual class: inhibitors | AID 485341 | AmpC nitrocefin hydrolysis, absorbance 480 nm, 0.0001% Triton | actives 0.52% (n = 330,000) | P00811; further: nearly all actives have a fitted effect of over 20% in size
Target sequence (P00811 whole entry, looked up): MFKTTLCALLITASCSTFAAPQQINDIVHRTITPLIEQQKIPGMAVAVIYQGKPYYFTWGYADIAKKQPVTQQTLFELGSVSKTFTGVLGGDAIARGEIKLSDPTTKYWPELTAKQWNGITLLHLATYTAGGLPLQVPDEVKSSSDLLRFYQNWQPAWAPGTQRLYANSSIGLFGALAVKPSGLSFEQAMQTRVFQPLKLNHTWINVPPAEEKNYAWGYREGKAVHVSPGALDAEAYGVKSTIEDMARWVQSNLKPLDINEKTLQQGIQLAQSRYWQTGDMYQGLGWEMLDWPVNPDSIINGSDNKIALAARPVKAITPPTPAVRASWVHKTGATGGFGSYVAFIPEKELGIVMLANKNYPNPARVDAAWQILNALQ
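20 mM phosphate pH 7.0 + 0.01% (detergent screen) or 0.0001% Triton X-100; 5.3 nM AmpC reagent; cpd preinc 15 min RT; nitrocefin (800 uM stock) to start; A480 q20 s × 4 min; Activity was normalised to no-enzyme and no-compound control wells.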
AmpC detergent: inhibitors of E. coli AmpC beta-lactamase with detergent. AID 485294. Potency, µM (titrated, usually from 114 µM), most hits filed as inhibitors. AmpC hydrolysis of nitrocefin, absorbance 480 nm, 0.01% Triton. actives 0.041% (n = 370,000). P00811; further: nearly all actives have a fitted effect of over 25% in size
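AmpC (5.3 nM in the dispensed reagent) in 20 mM phosphate pH 7.0 with 0.01% (detergent screen) or 0.0001% Triton X-100 was preincubated with compounds for 15 min at room temperature. Nitrocefin was then added from an 800 uM solution, and hydrolysis was followed at 480 nm.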
Sm TGR block: S. mansoni TGR enzyme inhibition | Q962Y6 | purified TGR, DTNB reduction, TNB absorbance 405 nm | Potency, µM (titrated, usually from 114 µM), actives largely listed as inhibitors | actives 3% (n = 360,000); further: nearly all actives have a fitted effect of over 60% in size
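Kinetic colorimetric format: TGR-catalysed, NADPH-driven DTNB reduction monitored via TNB absorbance. Enzyme dispensed at 20 nM; compound exposure 15 min at room temperature before reaction start.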
Numbers stand for hits; 0 = inactive; ? = inconclusive; - = no result given; [ ] = another dose, or the depositor's remark. Unless noted, the call rests on the fitted dose curve; in most records, active means well fitted curve in the direction sought with a large enough effect; inconclusive means small, poorly fitted or top-dose-only effect, or another doubt; inactive means no such curve, though single readings can be large; an effect the other way counts as inactive or inconclusive.

SMILES	SARS PLpro yeast	Pf growth 48h	Pf growth 96h	AmpC inh no detg	AmpC detergent	Sm TGR block
O=C1CC(Sc2ccc(Cl)cc2)C(=O)N1Cc1ccncc1 (stereo not given)	0	0	0	0	0	7.08µM
Cc1ccc(O)c(-c2cc(C(=O)Nc3ccc(S(=O)(=O)N4CC(C)OC(C)C4)cc3)[nH]n2)c1 (stereo not given)	0	0.52µM	0	0	0	0
Nc1c(C(=O)NCc2ccco2)sc2nc3c(cc12)C(=O)CCC3	0	0	?	0	?	8.91µM
Cc1ccc(NS(=O)(=O)c2cccc3nsnc23)cc1C	0	0	4.15µM	0	0	0
CCOc1ccc(OCC)c(NC(=O)c2[nH]c(C)c(C(C)=O)c2C)c1	0	0	0	0	0	0
CC1(C)N=C(N)N=C(N)N1c1ccccc1	0	-	0.738µM	0	0	0
COc1ccc(CNC(=O)COC(=O)/C=C/c2ccco2)cc1	0	0	0	0[11.4 µM]	0	35µM
CC(C)CN1CCN=C1Nc1ccccc1	0	0	0	0	0	0
Cc1cc(C)n(-c2nc(C)c(C)c(=O)n2CC(=O)Nc2ccc(OC(F)(F)F)cc2)n1	-	-	-	-	0	0
O=C(Nc1ncccn1)c1cc([N+](=O)[O-])cc([N+](=O)[O-])c1	0	0	?	0	0	0
O=C(Nc1ccc(CN2CCOCC2)cc1)c1ccc(-c2ccc(Cl)cc2Cl)o1	0	2.08µM	0	0	0	50.1µM
COc1ccc(CC(=O)Nc2ccc(F)c(Cl)c2)cc1S(=O)(=O)N1CCOCC1	0	6.57µM	?	0	0	0
Cc1nn(S(=O)(=O)c2ccc(C(C)C)cc2)c(C)c1S(=O)(=O)N1CCCCCC1	-	-	-	-	0	0
Cc1cccc(NC(c2ccc(C)s2)c2ccc3ccc(C)nc3c2O)n1 (stereo not given)	0	?	0	0	?	45µM
O=S(=O)(Oc1ccccc1/C=N/n1cnnc1)c1ccccc1	0	0	11.7µM	0	0	-
O=C(NCc1ccccc1Cl)c1cc(=O)[nH]c2ccccc12	0	0	0	0	0	50µM
CCN1CCN(Cc2nc3cc(NC(=O)c4ccccc4[N+](=O)[O-])ccc3n2CC)CC1	-	-	-	-	0	0
O=C1CC(N2CCN(C3CC(=O)N(CCc4ccccc4)C3=O)CC2)C(=O)N1CCc1ccccc1 (stereo not given)	0	0	0	0	0	0
CCOc1ccc(OCCC(=O)N(CC)CC(=O)NCc2ccc(Cl)cc2)cc1	0	0	0	0	0	0
COCCCNC(=O)CS(=O)(=O)Cc1nc(-c2ccccc2C)oc1C	0	0	?	0	?	50.1µM
O=c1c2ccccc2nc(COc2ccccc2)n1/N=C/c1c[nH]c2ccccc12	0	0	0	0	0	0
CCN(CC)C(=O)C1CCCN(c2ccc([N+](=O)[O-])cc2/C=N/NC(=O)c2cccc(Br)c2)C1 (stereo not given)	0	4.1µM	2.1µM	0	0	0
COc1ccc2c(c1)CCc1c(C(=O)Nc3ccccc3C(F)(F)F)noc1-2	-	-	-	-	0	0
O=C(COc1ccc(-c2nnco2)cc1)Nc1cc([N+](=O)[O-])ccc1F	0	-	-	0	-	-
COC(=O)Cn1ccc2cc(S(=O)(=O)N3CCCCC3)ccc21	0	0	5.9µM	0	0	0
Cc1ccccc1C(=O)Nc1ccnn1C1CCN(CCCc2ccccc2)CC1	0	?	15µM	0	0	0
Cc1cn(S(=O)(=O)c2ccc(Br)c3ccccc23)cn1	0	0	0	0	0	0

Screening results deposited in PubChem by National Center for Advancing Translational Sciences (NCATS).
